# Results as given in the supplement of paper PMC9262897, “Low-cost anti-mycobacterial drug discovery using engineered E. coli” (Nature Communications, 2022).
# Structures can show the parent of a compound that is named as a salt. ± gives the standard deviation of the averaged measurements.
# System: E. coli TESEC Mtb Alr
# Experiment: growth (OD600 after 10 h); higher = more growth (less inhibition)
# Conditions: arabinose 100000 nM; compound 0.1 mM; raw OD600 reference: median of DMSO wells 0.201, cell-free background 0.041
# Method: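 TESEC Mtb Alr E. coli, or the Alr+ wild-type control, in 384-well plates with Prestwick library compounds at 0.1 mM and 1% DMSO, across arabinose induction levels of 1E3 to 1E7 nM. Growth is read as OD600 after 10 h at 37 °C in triplicate biological replicates.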
row,Structure (SMILES),growth
1,CN1CCCC(n2nc(Cc3ccc(Cl)cc3)c3ccccc3c2=O)CC1 (centres undefined) [Azelastine HCl],0.193 ± 0.0073
2,COC(=O)Nc1nc2ccc(SC(C)C)cc2[nH]1 [Methiazole],0.195 ± 0.013
3,CCCCNC(=O)NS(=O)(=O)c1ccc(C)cc1 [Tolbutamide],0.191 ± 0.018
4,CS(=O)(=O)OCCCCOS(C)(=O)=O [Busulfan],0.233 ± 0.026
5,Fc1ccc([C@@H]2CCNC[C@H]2COc2ccc3c(c2)OCO3)cc1 [Paroxetine Hydrochloride],0.129 ± 0.0033
6,CC1(C)O[C@@H]2C[C@H]3[C@@H]4C[C@H](F)C5=CC(=O)C=C[C@]5(C)[C@H]4[C@@H](O)C[C@]3(C)[C@]2(C(=O)CO)O1 [Flunisolide],0.192 ± 0.011
7,CNCCc1ccccn1 [Betahistine mesylate],0.243 ± 0.047
8,CC(C(=O)O)c1ccc(C(=O)c2cccs2)cc1 (centres undefined) [Suprofen],0.205 ± 0.0094
9,CCCCCCCCNC(C)C(O)c1ccc(SC(C)C)cc1 (centres undefined) [Suloctidil],0.0403 ± 0.00044
10,CCCc1cc(C(N)=S)ccn1 [Prothionamide],0.184 ± 0.028
11,CCC[C@@H]1C[C@@H](C(=O)N[C@@H]([C@H]2O[C@H](SC)[C@H](O)[C@@H](O)[C@H]2O)[C@@H](C)O)N(C)C1 [Lincomycin hydrochloride],0.113 ± 0.0046
12,C[C@]12CC[C@@H]3c4ccc(O)cc4C[C@@H](CCCCCCCCC[S+]([O-])CCCC(F)(F)C(F)(F)F)[C@H]3[C@@H]1CC[C@@H]2O (some centres undefined) [Fulvestrant],0.195 ± 0.017
13,CN(C)CCCSC(=N)N [Dimaprit dihydrochloride],0.205 ± 0.014
14,CN1CCN(c2c(F)cc3c(=O)c(C(=O)O)cn4c3c2SCC4)CC1 [Rufloxacin],0.04207 ± 0.00031
15,CC(=O)OCC(=O)[C@@]1(OC(C)=O)[C@@H](C)C[C@H]2[C@@H]3C[C@H](F)C4=CC(=O)C=C[C@]4(C)[C@@]3(F)[C@@H](O)C[C@@]21C [Diflorasone Diacetate],0.194 ± 0.014
16,CS(=O)(=O)c1ccc([C@@H](O)[C@@H](CO)NC(=O)C(Cl)Cl)cc1 [Thiamphenicol],0.0517 ± 0.0013
17,CSc1nc2cc(Cl)c(Oc3cccc(Cl)c3Cl)cc2[nH]1 [Triclabendazole],0.0447 ± 0.0021

row,Structure (SMILES),growth
1,CC(C)(CO)C(O)C(=O)NCCCO (centres undefined) [Panthenol (D)],0.216 ± 0.053
2,Cc1onc(-c2ccccc2Cl)c1C(=O)N[C@@H]1C(=O)N2[C@@H]1SC(C)(C)[C@@H]2C(=O)O [Cloxacillin sodium salt],0.217 ± 0.025
3,OCCN(CCO)c1nc(N2CCCCC2)c2nc(N(CCO)CCO)nc(N3CCCCC3)c2n1 [Dipyridamole],0.0725 ± 0.015
4,CN(C)CCN(Cc1ccc(Cl)cc1)c1ccccn1 [Chloropyramine hydrochloride],0.201 ± 0.0069
5,CCCCOC(=O)c1ccc(N)cc1 [Butamben],0.186 ± 0.011
6,Nc1c(Br)cc(Br)cc1CN[C@H]1CC[C@H](O)CC1 [Ambroxol hydrochloride],0.18 ± 0.031
7,C[C@]12CC[C@@H]3c4ccc(OS(=O)(=O)O)cc4CC[C@H]3[C@@H]1CCC2=O [Estropipate],0.177 ± 0.011
8,CC(NCCC(c1ccccc1)c1ccccc1)c1ccccc1 (centres undefined) [Fendiline hydrochloride],0.0416 ± 0.0018
9,C[C@@H]1C[C@H]2[C@@H]3C[C@H](F)C4=CC(=O)C=C[C@]4(C)[C@@]3(F)[C@@H](O)C[C@]2(C)[C@@]1(O)C(=O)COC(=O)C(C)(C)C [Flumethasone pivalate],0.209 ± 0.016
10,COc1cc(C(=O)NC2CCCNC2)cc(OC)c1OC (centres undefined) [Troxipide],0.205 ± 0.016
11,"COCCc1ccc(OCC(O)CNC(C)C)cc1 (racemic) [Metoprolol-(+,-) (+)-tartrate salt]",0.203 ± 0.013
12,CC(Oc1c(Cl)cccc1Cl)C1=NCCN1 (centres undefined) [Lofexidine],0.179 ± 0.015
13,N#CC(c1ccc(Cl)cc1)c1c(Cl)cc(-n2ncc(=O)[nH]c2=O)cc1Cl (centres undefined) [Diclazuril],0.0425 ± 0.0014
14,Cc1cc(C(C)(C)CC(C)(C)C)ccc1OCCOCC[N+](C)(C)Cc1ccccc1 [Methyl benzethonium chloride],0.0489 ± 0.00059
15,CC(=O)CC(c1ccc([N+](=O)[O-])cc1)c1c(O)c2ccccc2oc1=O (centres undefined) [Acenocoumarol],0.175 ± 0.0092
16,COCC1=C(C(=O)OC(C)OC(=O)OC(C)C)N2C(=O)[C@@H](NC(=O)/C(=N\OC)c3csc(N)n3)[C@H]2SC1 (some centres undefined) [Cefpodoxime proxetil],0.22 ± 0.011
17,CC(=O)OCC(=O)[C@@]12OC(C)(C)O[C@@H]1C[C@H]1[C@@H]3C[C@H](F)C4=CC(=O)C=C[C@]4(C)[C@@]3(F)[C@@H](O)C[C@@]12C [Fluocinonide],0.195 ± 0.015
